Screening results as filed in PubChem BioAssay.
CHO-K1 Ca ag: counter-screen for M1 agonists: effect in parental CHO-K1 cells; Fluo-8 calcium fluorescence; scaled to maximal ATP response, vehicle zero; activation, % at 3 µM; hit rate 0.48% among 360,000; AID 602248, 2012; in the data active = activation above about 15%;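 also: untransfected CHO-K1 host cells lacking M1 receptor as counterscreen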
CHO-K1 Ca PAM: nonselective calcium activators in parental CHO-K1 cells, primary screen, counter-screen for M1 PAM project, cell-based, Fluo-8 calcium fluorescence, full deck, 1536-well; ATP EC20; 0% at ATP EC20, 100% at ATP max; hit rate 0.02% among 360,000; activation, % at 3 µM; AID 602247, 2012;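 active = activation above the run cutoff, the mean activation of all test compounds plus 3 SD, cut at about 40% in these data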;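 also: peak over basal fluorescence ratio in a 140 s read after ATP addition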
CHRM1 PAM: human M1 muscarinic receptor positive allosteric modulators, primary screen, CHO-K1 cells, Fluo-8 calcium fluorescence, 1536-well; Muscarinic acetylcholine receptor M1 (Homo sapiens), P11229; activation, % at 3 µM; CHO-K1 hM1, ACh EC20; 0% = ACh EC20, 100% = maximal ACh; hit rate 0.088% among 360,000; in the data active = activation above about 19%, passing the limit was not always enough
Target sequence (P11229 whole entry, looked up): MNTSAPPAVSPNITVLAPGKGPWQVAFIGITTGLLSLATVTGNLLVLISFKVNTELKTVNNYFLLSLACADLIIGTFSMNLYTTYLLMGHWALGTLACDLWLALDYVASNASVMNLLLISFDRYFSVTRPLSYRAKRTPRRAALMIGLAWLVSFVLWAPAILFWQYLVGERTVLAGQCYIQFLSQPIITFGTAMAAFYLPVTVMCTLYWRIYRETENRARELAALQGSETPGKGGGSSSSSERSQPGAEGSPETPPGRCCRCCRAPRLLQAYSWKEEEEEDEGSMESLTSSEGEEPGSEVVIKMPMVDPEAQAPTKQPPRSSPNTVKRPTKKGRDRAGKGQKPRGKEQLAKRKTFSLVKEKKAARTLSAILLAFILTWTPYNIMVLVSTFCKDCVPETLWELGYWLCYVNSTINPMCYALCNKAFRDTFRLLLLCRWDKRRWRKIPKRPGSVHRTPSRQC
CHRM1 antagonist: human M1 muscarinic receptor antagonists, primary screen, CHO-K1 cells, Fluo-8 calcium fluorescence, 1536-well | inhibition, % at 3 µM | AID 588852, 2011 | CHO-K1 hM1, ACh EC80 antagonist | hit rate 1.3% among 360,000 | Muscarinic acetylcholine receptor M1 (Homo sapiens), P11229;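 active = percent inhibition above its own plate's cutoff, namely the mean of that plate's compound wells plus 3 SD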;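 also: peak over basal fluorescence ratio during 140 s after agonist addition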
CHO-K1 Ca antag: M1 antagonist counterscreen hit in parental CHO-K1 cells. ATP-induced calcium, Fluo-8 fluorescence. inhibition, % at 3 µM. hit rate 0.6% among 360,000. AID 602250;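 active = inhibition above a per-plate cutoff, the plate's mean sample inhibition plus 3 SD, cut at about 24% in these data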
M1 ag: human M1 muscarinic receptor agonists, primary screen, Fluo-8 calcium fluorescence, CHO-K1 cells, HTS. Muscarinic acetylcholine receptor M1 (Homo sapiens), P11229. CHO-K1 hM1, agonist mode; 0% DMSO, 100% acetylcholine EC100. activation, % at 3 µM. hit rate 0.33% among 360,000. AID 588814, 2011;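 active = activation above the run's mean compound activation plus 3 SD, cut at about 16% in these data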;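 also: peak over basal fluorescence ratio within a 140 s kinetic read after compound addition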
A number is an active result; . = inactive; / = no result given. This is a sample that favours compounds with a hit; in the whole collection about 2.3% have one here.

SMILES | CHO-K1 Ca ag | CHO-K1 Ca PAM | CHRM1 PAM | CHRM1 antagonist | CHO-K1 Ca antag | M1 ag
COc1ccccc1CNC(=O)C1CCN(c2ncnc3c2nc2n3CCCCC2)CC1 | . | . | . | . | . | .
O=C(CSc1ccc2ccccc2c1)Nc1ccncc1 | . | . | . | 31 | . | .
COCCCn1c(N)c(-c2nc3ccccc3n2C)c2nc3ccccc3nc21 | . | . | . | 28 | . | .
CC1CCC2C(=O)N(c3ccc(NC4CCN(Cc5ccccc5)CC4)c([N+](=O)[O-])c3)C(=O)C2C1 (configuration not stated) | . | . | . | 80 | . | .
O=Cc1cc([N+](=O)[O-])ccc1N1CCN(Cc2ccc3c(c2)OCO3)CC1 | . | . | . | 35 | . | .
COc1cccc(C(=O)C2CCCN(CC3=Cc4cc(OC)ccc4OC3)C2)c1 (configuration not stated) | . | . | . | 42 | . | .
C[C@H](CO)N1C[C@H](C)[C@@H](CN(C)C(=O)Nc2ccccc2)Oc2c(NS(=O)(=O)c3ccccc3)cccc2C1=O | . | . | . | . | . | .
CCOc1ccccc1NC(=O)CCSc1nc2n[nH]c(C)c2c(=N)n1-c1ccccc1Cl | . | . | . | 34 | . | .
Cc1ccc(CN2CC(N3CC=CC3)CS2(=O)=O)cc1 (configuration not stated) | . | . | . | . | . | .
O=c1[nH]cnc(O)c1C(c1ccc2c(c1)OCO2)c1c(O)nc[nH]c1=O | . | . | . | . | . | .
CC(C)(C)C(=O)Nc1nc(-c2ccc3c(c2)OCO3)cs1 | 15.4 | . | . | . | . | .
CCOC(=O)N1CCC(N(CCN(C)C)C(=S)Nc2ccc(Oc3ccccc3)cc2)CC1 | . | . | . | . | . | .
CN1CCN(NC(=O)c2cccc(Br)c2)CC1 | . | . | . | . | . | .
Cc1c(CN2CCC(CO)(Cc3cccc(C(F)(F)F)c3)CC2)c2ccccc2n1C | . | . | . | 26 | . | .
CC1c2ccccc2SC(CCCN(C)C)c2ccccc21 (configuration not stated) | . | . | . | . | . | .
COc1ccc(N2C(=O)CC(N(CCc3ccccc3)C(=O)/C=C/C(=O)O)C2=O)cc1 (configuration not stated) | . | . | . | . | . | .
NC(=O)c1ccsc1NC(=O)COC(=O)Cc1ccccc1Cl | 19 | . | . | . | . | .
CN(C)CCC(=O)N1c2ccccc2Sc2ccc(C(F)(F)F)cc21 | . | . | . | 99 | . | .
CCN(c1ccccc1)S(=O)(=O)c1ccc(C(=O)NCC(c2cccs2)N(C)C)cc1 (configuration not stated) | . | . | . | 36 | . | .
CCNC(=O)c1ccccc1NC(=O)C1CC(=O)N(C(C)C)C1 (configuration not stated) | . | . | . | . | . | .
CCNc1cc(O)ccc1C | . | . | . | . | . | .
CCN(CC)S(=O)(=O)c1cc(C(=O)Nc2cc(C)[nH]n2)ccc1Cl | . | . | . | . | . | .
COC(=O)c1cccc(C23CC4(C2)[C@H](CN(C)[C@@H]4c2ccccc2)C3c2ccccc2)c1 (some centres not stated) | . | . | . | 64 | . | .
Cc1ccc(/C=N/NC(=O)c2nnn(-c3nonc3N)c2-c2ccccc2)o1 | 22 | . | . | . | . | .
CCN(CCO)C(=O)C(c1ccccc1)c1ccccc1 | . | . | . | . | . | .
SMILES | CHO-K1 Ca ag | CHO-K1 Ca PAM | CHRM1 PAM | CHRM1 antagonist | CHO-K1 Ca antag | M1 ag
O=C(CN1C(=O)S/C(=C\C=C\c2ccccc2)C1=O)Nc1ccccc1C(=O)O | . | . | . | . | . | .
C=C(C)CN(CC)C(=O)COc1ccc(S(=O)(=O)Nc2ccc(OC)cc2)cc1 | . | . | . | . | . | 21
O=C1C=C(N2CCCCCC2)C(=O)N1c1ccc(Cl)cc1 | . | . | . | 81 | . | .
Cc1ccc(NC(=O)/C(C#N)=N/Nc2ccc(C(=O)O)cc2)c(C)c1 | . | . | 23.7 | . | . | .
COc1cccc(NC(=S)NC(=O)Cc2ccc(Cl)cc2)c1 | 23 | . | . | . | . | 37
CNC(=O)c1cc2cc(OC)ccc2oc1=O | . | . | . | . | . | .
CCN(CC)C(=O)C1=C(C)N(Cc2ccc(F)cc2)C(=O)C(CC(=O)NCCCN(C)C)C1 (configuration not stated) | . | . | . | . | . | .
O=[N+]([O-])c1ccc(N(CC2CO2)S(=O)(=O)c2ccccc2)cc1 (configuration not stated) | . | . | . | . | . | .
COc1cc2c(cc1OC)C(c1ccccc1[N+](=O)[O-])=NCC2 | . | . | . | . | . | .
CCOC(=O)[C@]12CCC=C1N(Cc1ccccc1)C(=O)[C@H](CC(=O)NCc1cccs1)C2 | . | . | / | / | . | /
Cc1ccc(S(=O)(=O)N2CCOCC2)cc1C(=O)NCc1cccs1 | . | . | . | . | 25.3 | .
COc1cc(N2C(=O)c3ccccc3C2=O)c(Cl)cc1C(=O)OCC(=O)NCc1ccco1 | . | . | . | . | 28.2 | .
NCC(O)CN(c1ccccc1)c1ccccc1 (configuration not stated) | . | . | . | . | . | .
CCCn1cc(CN2CCCC(C(=O)c3cccc(OC(C)C)c3)C2)c(C)n1 (configuration not stated) | . | . | . | 38.5 | . | .
CC(C)C(=O)N1CCC1(C)C(=O)Nc1ccc2[nH]ccc2c1 (configuration not stated) | . | . | . | . | . | .
c1ccc(-c2nnc(N3CCN(c4ccccn4)CC3)c3ccccc23)cc1 | . | . | . | 47.5 | . | .
